About 2,000 (36%) of roughly 5,500 compounds were called active. Another 18% or so got no clear call; they are omitted. Rule as the data show it: active = normalized growth mostly below about 0.91 (no sharp cut-off); inconclusive = no clear call, values can overlap the other calls; inactive = mostly above about 0.92. The list shows a part of the results.
Assay: chemical genetic growth profiling, strain panel (AID 1159580);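 also: tested at 20 µM; growth read once vehicle control cultures reached saturation at 30 °C; 1 = growth at the plate median or of vehicle wells; lower values mean less growth of the strain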
Conditions: growth OD

Measured: normalized growth

FC(F)(F)c1cccc(N2CCNCC2)c1
inactive: S. cerevisiae deletion strains, locus YJL187C, strain SWE1, active compounds read low 0.999 | S. cerevisiae deletion strains, locus YJR043C, strain POL32, active compounds read low 1 | S. cerevisiae deletion strains, locus YJR075W, strain HOC1, active compounds read low 0.958 | S. cerevisiae deletion strains, locus YKL009W, strain mrt4, active compounds read low 1 | S. cerevisiae deletion strains, locus YKL068W, active compounds read low 0.997 | S. cerevisiae deletion strains, locus YKL085W, strain MDH1 (second series), active compounds read low 0.995 | S. cerevisiae deletion strains, locus YKL085W, strain MDH1, active compounds read low 0.995 | S. cerevisiae deletion strains, locus YKL160W, strain elf1, active compounds read low 0.988 | S. cerevisiae deletion strains, locus YKL190W, strain CNB1, active compounds read low 1.01 | S. cerevisiae deletion strains, locus YKR001C, strain vps1, active compounds read low 0.992 | S. cerevisiae deletion strains, locus YKR026C, strain gcn3, active compounds read low 1 | S. cerevisiae deletion strains, locus YKR091W, strain srl3, active compounds read low 0.997 | S. cerevisiae deletion strains, locus YLL001W, strain dnm1, active compounds read low 0.982 | S. cerevisiae deletion strains, locus YLL026W, active compounds read low 0.991 | S. cerevisiae deletion strains, locus YLL041C, strain sdh2, active compounds read low 1 | S. cerevisiae deletion strains, locus YLR027C, strain aat2, active compounds read low 0.993 | S. cerevisiae deletion strains, locus YLR039C, strain RIC1, active compounds read low 1.04 | S. cerevisiae deletion strains, locus YLR058C, strain SHM2, active compounds read low 1.01 | S. cerevisiae deletion strains, locus YLR102C, strain apc9, active compounds read low 0.984 | S. cerevisiae deletion strains, locus YLR221C, strain rsa3, active compounds read low 0.993 | S. cerevisiae deletion strains, locus YLR258W, strain gsy2, active compounds read low 0.981 | S. cerevisiae deletion strains, locus YLR262C, strain YPT6 (second series), active compounds read low 0.981 | S. cerevisiae deletion strains, locus YLR262C, strain YPT6, active compounds read low 0.991 | S. cerevisiae deletion strains, locus YLR268W, strain sec22, active compounds read low 0.993 | S. cerevisiae deletion strains, locus YLR320W, strain mms22, active compounds read low 0.968 | S. cerevisiae deletion strains, locus YLR330W, strain CHS5, active compounds read low 1 | S. cerevisiae deletion strains, locus YLR342W, strain FKS1 (second series), active compounds read low 0.937 | S. cerevisiae deletion strains, locus YLR342W, strain FKS1, active compounds read low 0.997 | S. cerevisiae deletion strains, locus YLR357W, strain rsc2, active compounds read low 0.989 | S. cerevisiae deletion strains, locus YLR370C, strain arc18, active compounds read low 1.01 | S. cerevisiae deletion strains, locus YLR371W, strain rom2, active compounds read low 0.98 | S. cerevisiae deletion strains, locus YLR384C, strain iki3, active compounds read low 0.975 | S. cerevisiae deletion strains, locus YLR418C, strain cdc73, active compounds read low 0.992 | S. cerevisiae deletion strains, locus YML016C, strain PPZ1, active compounds read low 1.01 | S. cerevisiae deletion strains, locus YML032C, strain rad52, active compounds read low 0.965 | S. cerevisiae deletion strains, locus YML120C, strain ndi1, active compounds read low 0.999 | S. cerevisiae deletion strains, locus YML124C, strain tub3, active compounds read low 0.991 | S. cerevisiae deletion strains, locus YMR058W, strain fet3, active compounds read low 1.01 | S. cerevisiae deletion strains, locus YMR078C, strain ctf18, active compounds read low 0.986 | S. cerevisiae deletion strains, locus YMR125W, strain sto1, active compounds read low 0.968 | S. cerevisiae deletion strains, locus YMR129W, active compounds read low 1.01 | S. cerevisiae deletion strains, locus YMR205C, strain PFK2, active compounds read low 0.965 | S. cerevisiae deletion strains, locus YMR223W, strain ubp8, active compounds read low 0.981 | S. cerevisiae deletion strains, locus YMR231W, strain pep5, active compounds read low 0.999 | S. cerevisiae deletion strains, locus YMR263W, strain SAP30, active compounds read low 0.999 | S. cerevisiae deletion strains, locus YMR307W, strain GAS1, active compounds read low 0.996 | S. cerevisiae deletion strains, locus YNL067W, strain RPL9B, active compounds read low 1.01 | S. cerevisiae deletion strains, locus YNL071W, strain lat1, active compounds read low 0.996 | S. cerevisiae deletion strains, locus YNL153C, strain GIM3, active compounds read low 1.01 | S. cerevisiae deletion strains, locus YNL209W, strain ssb2, active compounds read low 0.994 | S. cerevisiae deletion strains, locus YNL233W, strain BNI4, active compounds read low 1 | S. cerevisiae deletion strains, locus YNL248C, strain rpa49, active compounds read low 1 | S. cerevisiae deletion strains, locus YNL250W, strain rad50, active compounds read low 1.01 | S. cerevisiae deletion strains, locus YNL271C, strain bni1, active compounds read low 0.978 | S. cerevisiae deletion strains, locus YNL298W, strain CLA4, active compounds read low 0.992 | S. cerevisiae deletion strains, locus YNL307C, strain MCK1, active compounds read low 0.992 | S. cerevisiae deletion strains, locus YNL322C, strain KRE1 (second series), active compounds read low 0.986 | S. cerevisiae deletion strains, locus YNR049C, strain mso1, active compounds read low 1.01 | S. cerevisiae deletion strains, locus YNR052C, strain pop2, active compounds read low 0.985 | S. cerevisiae deletion strains, locus YOL006C, strain TOP1, active compounds read low 1.04 | S. cerevisiae deletion strains, locus YOL012C, strain htz1 0.923 | S. cerevisiae deletion strains, locus YOL147C, strain pex11, active compounds read low 0.989 | S. cerevisiae deletion strains, locus YOR001W, strain rrp6, active compounds read low 0.985 | S. cerevisiae deletion strains, locus YOR061W, strain CKA2, active compounds read low 1.01 | S. cerevisiae deletion strains, locus YOR069W, strain VPS5, active compounds read low 1 | S. cerevisiae deletion strains, locus YOR070C, strain gyp1, active compounds read low 0.995 | S. cerevisiae deletion strains, locus YOR080W, strain dia2, active compounds read low 0.98 | S. cerevisiae deletion strains, locus YOR083W, strain WHI5, active compounds read low 1.03 | S. cerevisiae deletion strains, locus YOR106W, strain vam3, active compounds read low 1 | S. cerevisiae deletion strains, locus YOR136W, strain idh2, active compounds read low 0.987 | S. cerevisiae deletion strains, locus YOR144C, strain elg1, active compounds read low 0.983 | S. cerevisiae deletion strains, locus YOR184W, strain ser1, active compounds read low 1.03 | S. cerevisiae deletion strains, locus YOR265W, strain rbl2, active compounds read low 0.993 | S. cerevisiae deletion strains, locus YOR270C, strain vph1, active compounds read low 1.07 | S. cerevisiae deletion strains, locus YOR290C, strain snf2, active compounds read low 0.973 | S. cerevisiae deletion strains, locus YOR316C, strain cot1, active compounds read low 0.997 | S. cerevisiae deletion strains, locus YPL051W, strain arl3, active compounds read low 0.993 | S. cerevisiae deletion strains, locus YPL055C, strain LGE1, active compounds read low 1 | S. cerevisiae deletion strains, locus YPL078C, strain atp4, active compounds read low 1.01 | S. cerevisiae deletion strains, locus YPL106C, strain sse1, active compounds read low 0.947 | S. cerevisiae deletion strains, locus YPL240C, strain hsp82, active compounds read low 0.989 | S. cerevisiae deletion strains, locus YPR119W, strain clb2, active compounds read low 0.984 | S. cerevisiae deletion strains, locus YPR141C, strain kar3, active compounds read low 0.988 | S. cerevisiae deletion strains, locus YPR163C, strain tif3, active compounds read low 0.989 | S. cerevisiae deletion strains, locus YPR167C, strain met16, active compounds read low 0.988 | S. cerevisiae deletion strains, strain wtn01, active compounds read low 0.966 | S. cerevisiae strains, strain wild type, active compounds read low 1.01

Source: PubChem BioAssay AID1159580 (chemical genetic matrix, 2015)
